“And” between values parts separate entries of the source, which are not always exact repeats. Identical values can stand only once. Among all 5,500 compounds or so, about 2,000 (36%) were called active. Roughly 18% stayed inconclusive and do not appear here. Cut-off read from the data, not from the text of the source: active = normalized growth mostly below about 0.91 (no sharp cut-off); inconclusive = no clear call, values can overlap the other calls; inactive = mostly above about 0.92. The list shows a part of the results.
Test: chemical genetic growth profiling, strain panel (AID 1159580);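 note: tested at 20 µM; growth read once vehicle control cultures reached saturation at 30 °C; 1 = growth at the plate median or of vehicle wells; lower values mean less growth of the strain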
Settings: S. cerevisiae deletion strains, growth OD

Measured: normalized growth

Nc1ncnc2nc[nH]c12
0.393 (active) and 1.02 (inactive): locus YHR030C, strain SLT2, stronger effect = lower value
0.593 (active) and 1.02 (inactive): locus YJL095W, strain BCK1, stronger effect = lower value
inactive: locus YAL013W, strain DEP1, stronger effect = lower value 0.94 | locus YAL021C, strain ccr4, stronger effect = lower value 0.99 | locus YAL026C, strain drs2, stronger effect = lower value 0.99 | locus YAL030W, strain snc1, stronger effect = lower value 0.981 | locus YBL061C, strain skt5, stronger effect = lower value 0.98 | locus YBR009C, strain hhf1, stronger effect = lower value 0.992 | locus YBR023C, strain chs3, stronger effect = lower value 0.986 | locus YBR171W, strain sec66, stronger effect = lower value 0.976 | locus YBR229C, strain ROT2, stronger effect = lower value 1.02 | locus YBR231C, strain swc5, stronger effect = lower value 0.982 | locus YBR279W, strain paf1, stronger effect = lower value 0.993 | locus YCL011C, strain gbp2, stronger effect = lower value 0.978 | locus YCL016C, strain dcc1, stronger effect = lower value 0.973 | locus YCL029C, strain bik1, stronger effect = lower value 0.923 | locus YCL061C, strain MRC1, stronger effect = lower value 0.981 | locus YCL069W, strain vba3, stronger effect = lower value 0.99 | locus YCR088W, strain abp1, stronger effect = lower value 0.985 | locus YDL005C, strain med2, stronger effect = lower value 0.985 | locus YDL035C, strain GPR1, stronger effect = lower value 0.894 | locus YDL040C, strain nat1, stronger effect = lower value 0.983 | locus YDL101C, strain DUN1, stronger effect = lower value 0.968 | locus YDL185W, strain tfp1, stronger effect = lower value 1.01 | locus YDR001C, strain nth1, stronger effect = lower value 0.983 | locus YDR069C, strain doa4, stronger effect = lower value 1.01 | locus YDR137W, strain rgp1, stronger effect = lower value 0.985 | locus YDR150W, strain NUM1, stronger effect = lower value 1.02 | locus YDR159W, strain sac3, stronger effect = lower value 1 | locus YDR162C, strain NBP2, stronger effect = lower value 0.951 | locus YDR195W, strain ref2 0.998 | locus YDR297W, strain sur2, stronger effect = lower value 1.01 | locus YDR318W, strain mcm21, stronger effect = lower value 0.939 | locus YDR334W, strain swr1, stronger effect = lower value 0.982 | locus YDR335W, strain msn5, stronger effect = lower value 0.984 | locus YDR388W, stronger effect = lower value 0.98 | locus YDR392W, strain spt3, stronger effect = lower value 0.968 | locus YEL003W, strain gim4, stronger effect = lower value 1.01 | locus YEL037C, strain rad23, stronger effect = lower value 0.984 | locus YEL061C, strain CIN8 (second series), stronger effect = lower value 0.986 | locus YEL061C, strain CIN8, stronger effect = lower value 0.996 | locus YER015W, strain faa2, stronger effect = lower value 0.994 | locus YER016W, strain bim1, stronger effect = lower value 0.994 | locus YER110C, stronger effect = lower value 1 | locus YER111C, strain swi4, stronger effect = lower value 0.983 | locus YER155C, strain BEM2 (second series), stronger effect = lower value 0.989 | locus YER167W, strain BCK2, stronger effect = lower value 1.01 | locus YFR010W, strain ubp6, stronger effect = lower value 0.982 | locus YGL078C, strain dbp3, stronger effect = lower value 0.969 | locus YGL167C, strain pmr1, stronger effect = lower value 0.979 | locus YGL173C, strain kem1, stronger effect = lower value 0.984 | locus YGL227W, strain vid30, stronger effect = lower value 0.987 | locus YGL240W, strain doc1, stronger effect = lower value 0.997 | locus YGL248W, strain PDE1, stronger effect = lower value 0.9 | locus YGL253W, strain hxk2, stronger effect = lower value 0.987 | locus YGR135W, strain pre9, stronger effect = lower value 0.922 | locus YHR013C, strain ard1, stronger effect = lower value 0.975 | locus YHR027C, strain rpn1, stronger effect = lower value 0.979 | locus YHR079C, strain IRE1 (second series), stronger effect = lower value 0.974 | locus YHR079C, strain IRE1, stronger effect = lower value 1.02 | locus YHR094C, strain hxt1, stronger effect = lower value 0.999 | locus YHR142W, strain chs7, stronger effect = lower value 0.955 | locus YHR200W, strain rpn10, stronger effect = lower value 0.998 | locus YIL125W, strain kgd1, stronger effect = lower value 0.991 | locus YIR030C, strain dcg1, stronger effect = lower value 0.988 | locus YJL092W, strain hpr5, stronger effect = lower value 0.99 | locus YJL095W, strain BCK1 (second series), stronger effect = lower value 0.984 | locus YJL115W, strain asf1, stronger effect = lower value 0.99 | locus YJL129C, strain trk1, stronger effect = lower value 0.99 | locus YJL134W, strain LCB3, stronger effect = lower value 1.02 | locus YJL154C, strain vps35, stronger effect = lower value 0.997 | locus YJL164C, strain tpk1, stronger effect = lower value 0.993 | locus YJL166W, strain qcr8, stronger effect = lower value 0.977 | locus YJL168C, strain set2, stronger effect = lower value 1 | locus YJL187C, strain SWE1, stronger effect = lower value 0.98 | locus YJR043C, strain POL32, stronger effect = lower value 0.907
active: locus YBR021W, strain FUR4, stronger effect = lower value 0.201 | locus YDL074C, strain BRE1, stronger effect = lower value 0.645 | locus YDL192W, strain arf1, stronger effect = lower value 0.797 | locus YDR101C, strain arx1, stronger effect = lower value 0.866 | locus YDR502C, strain sam2, stronger effect = lower value 0.908 | locus YER155C, strain BEM2, stronger effect = lower value 0.792 | locus YGL086W, strain mad1, stronger effect = lower value 0.838 | locus YGR078C, strain PAC10, stronger effect = lower value 0.828 | locus YGR252W, strain gcn5, stronger effect = lower value 0.705 | locus YHR129C, strain ARP1, stronger effect = lower value 0.898 | locus YIL066C, strain RNR3, stronger effect = lower value 0.862 | locus YIL073C, strain SPO22, stronger effect = lower value 0.594 | locus YJL187C, strain SWE1 (second series), stronger effect = lower value 0.863
